Drawing on PubChem BioAssay (NCATS), this text covers Potency, Z-AUC and z-score for 4 compounds.

Records with an inconclusive call do not appear. The source made the active and inactive calls. Unless noted, calls follow the shape of the dose curve; as a rule, active = well fitted cell-killing curve with a large enough effect; inconclusive = small, poorly fitted or top-dose-only effect, or effect the other way; inactive = no such curve, though single readings can be large or run the other way.

A short description of experiment [1]: Quantitative High-Throughput drug screen in 47 multiple myeloma cell lines against the NCATS MIPE library collection: KMS34_JCRB cell viability assay (AID 1918985). Also: potency is read from the fitted curve at half-maximal effect; nearly all actives have a fitted effect of over 40% in size. Summed up:
(§1)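 Readout: median RLU from CellTiter-Glo after 5 min at room temperature. Preceding step was 48 h drug treatment of 500 cells/well at 37 °C, 5% CO2, with DMSO-only and media-only control wells.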

Experiment [2] in a line: Quantitative High-Throughput drug screen in 47 multiple myeloma cell lines against the NCATS MIPE library collection: OCIMY7_PLB cell viability assay (AID 1918987). Also: potency is read from the fitted curve at half-maximal effect; nearly all actives have a fitted effect of over 65% in size. In short, it runs like this: as §1
A short description of experiment [3]: Quantitative High-Throughput drug screen in 47 multiple myeloma cell lines against the NCATS MIPE library collection: OCIMY5_PLB cell viability assay (AID 1918988). Also: potency is read from the fitted curve at half-maximal effect; nearly all actives have a fitted effect of over 65% in size. Summed up:
as §1

A short description of experiment [4]: Quantitative High-Throughput drug screen in 47 multiple myeloma cell lines against the NCATS MIPE library collection: OPM1_PLB cell viability assay (AID 1918989). Also: potency is read from the fitted curve at half-maximal effect; nearly all actives have a fitted effect of over 40% in size. Summed up: as §1
A short description of experiment [5]: Quantitative High-Throughput drug screen in 47 multiple myeloma cell lines against the NCATS MIPE library collection: SKMM1_PLB cell viability assay (AID 1919863). Also: potency is read from the fitted curve at half-maximal effect; nearly all actives have a fitted effect of over 35% in size. The note with it: SKMM1 myeloma viability, CellTiter-Glo ATP, 48 h; viability: stronger effect = lower value. Summed up: as §1
Background: ATP-based viability assays read luminescence as a measure of living cells.

The nature of experiment [6]: Quantitative High-Throughput drug screen in 47 multiple myeloma cell lines against the NCATS MIPE library collection: U266_ATCC cell viability assay (AID 1919864). Also: potency is read from the fitted curve at half-maximal effect; nearly all actives have a fitted effect of over 35% in size. Summed up:
as §1

The nature of experiment [7]: Quantitative High-Throughput drug screen in 47 multiple myeloma cell lines against the NCATS MIPE library collection: XG6_PLB cell viability assay (AID 1919865). Also: potency is read from the fitted curve at half-maximal effect; nearly all actives have a fitted effect of over 40% in size. Summed up: as §1
The nature of experiment [8]: Quantitative High-Throughput drug screen in 47 multiple myeloma cell lines against the NCATS MIPE library collection: XG1_PLB cell viability assay (AID 1919866). Also: potency is read from the fitted curve at half-maximal effect; nearly all actives have a fitted effect of over 35% in size. Summed up: as §1
Experiment [9] is described as follows: Quantitative High-Throughput drug screen in 47 multiple myeloma cell lines against the NCATS MIPE library collection: VP6_DJ cell viability assay (AID 1919867). Also: potency is read from the fitted curve at half-maximal effect; nearly all actives have a fitted effect of over 40% in size. In short, it runs like this: as §1
The nature of experiment [10]: Quantitative High-Throughput drug screen in 47 multiple myeloma cell lines against the NCATS MIPE library collection: UTMC2_PLB cell viability assay (AID 1919868). Also: potency is read from the fitted curve at half-maximal effect; nearly all actives have a fitted effect of over 55% in size. Particulars: CellTiter-Glo ATP luminescence, 48 h; viability (% of DMSO control): at 45.8 µM (top of the series) unless noted. Summed up:
as §1

A short description of experiment [11]: Quantitative High-Throughput drug screen in 47 multiple myeloma cell lines against the NCATS MIPE library collection: PE2_PLB cell viability assay (AID 1919869). Also: potency is read from the fitted curve at half-maximal effect; nearly all actives have a fitted effect of over 35% in size. Summed up:
as §1

A short description of experiment [12]: Quantitative High-Throughput drug screen in 47 multiple myeloma cell lines against the NCATS MIPE library collection: PCM6_Riken cell viability assay (AID 1919870). Also: potency is read from the fitted curve at half-maximal effect; nearly all actives have a fitted effect of over 30% in size. Summed up: as §1
Experiment [13] is described as follows: Quantitative High-Throughput drug screen in 47 multiple myeloma cell lines against the NCATS MIPE library collection: RPMI8226_ATCC cell viability assay (AID 1919871). Also: potency is read from the fitted curve at half-maximal effect; nearly all actives have a fitted effect of over 30% in size. Summed up: as §1
Experiment [14] in a line: Quantitative High-Throughput drug screen in 47 multiple myeloma cell lines against the NCATS MIPE library collection: OPM2_DSMZ cell viability assay (AID 1919872). Also: potency is read from the fitted curve at half-maximal effect; nearly all actives have a fitted effect of over 30% in size. Summed up:
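CellTiter-Glo ATP luminescence gave viability after 48 h compound treatment at 37C of 500 multiple myeloma cells per well. Normalisation used DMSO-only wells as 100% and media-only wells as 0% viability; primary qHTS of approved and investigational drugs.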

Experiment [15] in a line: Quantitative High-Throughput drug screen in 47 multiple myeloma cell lines against the NCATS MIPE library collection: KMS11_JCRBsus cell viability assay (AID 1919873). Also: potency is read from the fitted curve at half-maximal effect; nearly all actives have a fitted effect of over 50% in size. In short, it runs like this: as §1
Experiment [16] is described as follows: Quantitative High-Throughput drug screen in 47 multiple myeloma cell lines against the NCATS MIPE library collection: KMS28BM_JCRB cell viability assay (AID 1919874). Summed up: as §1
Experiment [17] can be described thus: qHTS drug screen for cell cycle checkpoint inhibitors in PARPi-resistant BRCA-mutant ovarian cancer cell lines. (AID 1963452; calls by dose curve). Particulars: PEO1/OlaR viability, CellTiter-Glo luminescence, 96 h, stronger effect = lower value. Summed up: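 PEO1, PEO4 and PEO1/OlaR ovarian cancer cells, 600 per well, exposed 96 h at 37C to a dilution series. Viability read by CellTiter-Glo luminescence, normalized to DMSO and empty wells; activity summarized as Z-AUC.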
On the technique in general: qHTS replaces the single test concentration by a dilution series.

Experiment [18] in a line: qHTS for identification of novel therapeutic agents for treatment of microphthalmiaassociated transcription factor (MiT) renal cell carcinoma (RCC) (AID 1963991; calls by dose curve; also: potency is read from the fitted curve at half-maximal effect). Particulars: CellTiter-Glo, 48 h; for z-score: stronger effect = lower value. Summed up: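 Three TFE3-fusion RCC lines (UOK109, UOK124, UOK145), 500 cells/well in complete medium, were treated with MIPE 4.0 compounds for 48 hours at 37 C. Viability was by CellTiter-Glo luminescence, normalized to DMSO (100%) and empty wells (0%); curves fitted over 11 concentrations.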

The mark [19] stands for this setting: measured here: PEO1 parental Z-AUC.

Regarding `C=C1C(=CC=C2CCC[C@]3(C)[C@@H]([C@H](C)C=C[C@H](C)C(C)C)CC[C@@H]23)C[C@@H](O)C[C@@H]1O`, the Potency in experiment [1] is 3.32 µM (active); in experiment [2] it was 11.8 µM (active); in experiment [3], 0.526 µM (active); in [4], 1.66 µM (active); in experiment [5], 14.8 µM (active); in experiment [6] it was 1.05 µM (active). In addition, the Potency was 1.87 µM (active) in experiment [7]; 1.32 µM (active) in experiment [8]; 0.132 µM (active) in [9]; 2.09 µM (active) in experiment [10]; 16.6 µM (active) in experiment [11]; 1.32 µM (active) in experiment [12]. Further, the Potency is 14.8 µM (active) in [13]; 10.5 µM (active) in [14]; 0.526 µM (active) in experiment [15]; 0.209 µM (active) in [16]; 0.418 µM (active) in [18] (TFE3-RCC UOK109 viability, active = Z-AUC below -0.8 in all three lines). Also, the values for the Z-AUC in experiment [17], in experiment [17] (setting [19]) and in experiment [17] (measured here: PEO4 Z-AUC) were 0.703 (inactive), 0.5 and 0.821, respectively. Further, the z-score in experiment [18] (TFE3-RCC UOK109 viability, measured here: UOK109 Z-AUC) is -1.36; in [18] (TFE3-RCC viability, measured here: UOK124 Z-AUC), -0.997; in experiment [18] (TFE3-RCC viability, measured here: UOK145 Z-AUC), -1.08.

Turning to `COc1cc2c(Oc3ccc(NC(=O)C4(C(=O)Nc5ccc(F)cc5)CC4)cc3F)ccnc2cc1OCCCN1CCOCC1`, the Potency in experiment [1] is 10.5 µM (active); in experiment [2], 0.264 µM (active); in [3], 5.9 µM (active); in experiment [4], 4.18 µM (active); in experiment [5] it was 20.9 µM (active); in experiment [6] it was 20.9 µM (active). For the same compound, the Potency is 5.26 µM (active) in experiment [7]; 9.35 µM (active) in [8]; 3.72 µM (active) in experiment [9]; 3.32 µM (active) in experiment [10]; 8.33 µM (active) in experiment [11]; 10.5 µM (active) in experiment [12]. Besides, the Potency in [13] was 13.2 µM (active); in [14] it was 4.18 µM (active); in experiment [15], 1.18 µM (active); in experiment [16], 3.32 µM (active). Moreover, the Z-AUC is -0.782 (inactive) in [17], -0.246 in experiment [17] (setting [19]) and -0.374 in experiment [17] (measured here: PEO4 Z-AUC).

Take `COc1cc2c(NC3CCN(C(C)C)CC3)nc(C3CCCCC3)nc2cc1OCCCN1CCCC1`: the Potency in experiment [1] was 5.26 µM (active); in experiment [2], 16.6 µM (active); in experiment [3], 6.62 µM (active); in experiment [4], 3.32 µM (active); in experiment [5], 11.8 µM (active); in experiment [6], 2.96 µM (active). The Potency in [7] was 2.64 µM (active); in experiment [8], 4.69 µM (active); in experiment [9], 5.9 µM (active); in experiment [10], 13.2 µM (active); in [11], 5.26 µM (active); in [12] it was 3.32 µM (active). Further, the Potency in experiment [13] was 6.62 µM (active); in [14], 7.43 µM (active); in experiment [15], 8.33 µM (active); in [16], 14.8 µM (active). Further, the Z-AUC in [17] is 0.841 (inactive); in experiment [17] (setting [19]) it was 0.768; in [17] (measured here: PEO4 Z-AUC) it was 0.938.

Turning to `O=C(C=Cc1cccnc1)NCCCCC1CCN(C(=O)c2ccccc2)CC1`, the Potency in experiment [1] is 0.0166 µM (active); in experiment [2], 0.0105 µM (active); in [3] it was 0.0418 µM (active); in experiment [4], 0.0118 µM (active); in experiment [5], 0.059 µM (active); in experiment [6], 18.7 µM (active). For the same compound, the Potency in experiment [7] was 0.0743 µM (active); in experiment [8], 0.001 µM (active); in experiment [9], 0.0187 µM (active); in experiment [10], 0.001 µM (active); in [11], 0.0132 µM (active); in [12], 0.0264 µM (active). In addition, the Potency was 0.0148 µM (active) in experiment [15] and 0.0833 µM (active) in experiment [16].
